HepG2 tox: counter-screen for TGF-b inhibitors: cytotoxicity in HepG2 cells; HepG2 CAGA-GFP viability, ATP luminescence, 18 h; Potency, µM (highest dose often 46.1 µM), without a hit: at the top dose activity change, negative = cytotoxicity, most hits filed as cytotoxic; 0.76% of 410,000 active; note: potency is the fitted concentration of half-maximal effect
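CellTiter-Glo luminescence gave cytotoxicity after 18 hours at 37 degrees C. The cells were HepG2 CAGA-GFP in 1% FBS DMEM, stimulated with 500 pg/mL TGF-beta after compound addition. %Activity was normalised to no-cell wells (complete cell-killing) and DMSO (no toxicity), and curves were fitted and classified.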
IL1B secr inh: inflammasome signaling inhibition, IL-1 beta readout; THP-1 LPS/ATP IL-1B secretion, AlphaLISA, 16 h; stronger effect = lower value; activity change, % at 57.5 µM; 4.7% of 360,000 active; in the data active = activity change below about -50%; inconclusive = mostly about -30% to -49%; note: % is set by controls: 0 for no effect and ±100 for the full control effect
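THP-1 cells pretreated 1 hr with compounds (up to 57.5 uM final), then stimulated with LPS (250 ng/mL final) plus ATP (1.25 mM final); secreted IL-1B measured by AlphaLISA after 16 hr, decreased signal indicating inhibition.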
DT40 TDP1 CPT: growth inhibition of DT40 Tdp1-/-;hTDP1 cells with camptothecin (screen for TDP1 inhibitors) | 12% of 420,000 active | chicken DT40 Tdp1-/-;hTDP1 cells + 20 nM CPT, ATP luminescence, 48 h | Potency, µM (titrated, usually from 46.2 µM), inactives show at the top dose activity change, negative = growth inhibition, usual class: inhibitors; note: potency is the fitted concentration of half-maximal effect; % is set by controls: 0 for no effect and ±100 for the full control effect; nearly all actives have a fitted effect of over 55% in size
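Chicken DT40 Tdp1-/- cells stably complemented with human TDP1 were seeded at 400 cells/well in medium containing 20 nM camptothecin, exposed to pin-transferred compounds, and grown at 37 °C for at least 48 hr. Viability was read as ATP luminescence.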
TGFb inhibitor: blocks TGF-b signaling | HepG2 CAGA-GFP TGF-b/SMAD3 reporter, GFP fluorescence, 18 h; TGF-beta stimulated, 500 pg/mL final | Potency, µM (highest dose often 46.1 µM), for inactives: at the top dose activity, negative = inhibition, hits mostly inhibitors | 1.2% of 410,000 active | AID 588855; note: potency is the fitted concentration of half-maximal effect; % is set by controls: 0 for no effect and ±100 for the full control effect; nearly all actives have a fitted effect of over 65% in size
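Inhibition was scored as loss of TGF-beta-induced (500 pg/mL final, 18 hours, 37 degrees C) GFP in HEPG2 cells carrying a CAGA-GFP reporter, in DMEM with 1% FBS. Well GFP was summed per cell; Activity was normalised to unstimulated and stimulated DMSO wells, then concentration-response fitting.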
TDP1 inh: inhibitors of human tyrosyl-DNA phosphodiesterase TDP1 | recombinant TDP1, AlphaScreen DNA substrate cleavage | Potency, µM (doses to about 130 µM), without a hit: top-dose activity change, negative = inhibition, actives largely listed as inhibitors | 0.28% of 350,000 active | AID 485290 | Q9NUW8; note: potency is the fitted concentration of half-maximal effect; % is set by controls: 0 for no effect and ±100 for the full control effect; nearly all actives have a fitted effect of over 40% in size
Target sequence (Q9NUW8 whole entry, looked up): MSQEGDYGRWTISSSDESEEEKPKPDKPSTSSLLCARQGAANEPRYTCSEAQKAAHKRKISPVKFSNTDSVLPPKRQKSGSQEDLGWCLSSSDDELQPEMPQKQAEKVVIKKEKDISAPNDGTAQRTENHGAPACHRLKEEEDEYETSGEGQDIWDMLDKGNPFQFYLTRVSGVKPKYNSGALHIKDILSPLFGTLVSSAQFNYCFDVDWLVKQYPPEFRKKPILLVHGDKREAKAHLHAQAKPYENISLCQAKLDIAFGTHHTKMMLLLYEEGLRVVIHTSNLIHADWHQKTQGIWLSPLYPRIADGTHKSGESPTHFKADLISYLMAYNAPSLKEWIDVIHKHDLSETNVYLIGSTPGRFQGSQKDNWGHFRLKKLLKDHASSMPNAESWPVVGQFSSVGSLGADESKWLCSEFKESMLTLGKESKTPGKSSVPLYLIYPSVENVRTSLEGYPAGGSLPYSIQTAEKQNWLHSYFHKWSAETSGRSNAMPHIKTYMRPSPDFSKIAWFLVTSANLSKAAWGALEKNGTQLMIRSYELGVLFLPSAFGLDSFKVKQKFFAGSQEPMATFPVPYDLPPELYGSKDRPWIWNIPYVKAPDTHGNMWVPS
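E. coli-derived human Tdp1, 1 nM final. Cpd preinc 15 min RT; substrate 15 nM final, 5 min RT; AS bead mix 10 ug/ml final, 10 min RT. Signal loss = tyrosine-FITC cleavage. No-enzyme wells = max signal.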
TDP1 cell noCPT: qHTS for Inhibitors of human tyrosyl-DNA phosphodiesterase 1 (TDP1): qHTS in cells in absence of CPT | Potency, µM (titrated, usually from 46.2 µM), for the others: top-dose activity change, negative = growth inhibition, most hits filed as inhibitors | DT40 Tdp1-/- hTDP1 cells, no CPT, ATP luminescence, 48 h | 15% of 420,000 active; note: potency is the fitted concentration of half-maximal effect; % is set by controls: 0 for no effect and ±100 for the full control effect; nearly all actives have a fitted effect of over 55% in size
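Readout: luminescence from CellTiter-Glo after 30 min in the dark at RT. Cells: DT40 Tdp1-/- with stable hTDP1, 400/well. Exposure: compounds alone, ≥48 hr, 37 °C.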
Starred values were filed as active, the others as inactive; ? = inconclusive; . = no result given; [ ] = remark or other dose. A selection: hits, their analogues and other compounds. The true share with any hit is near 19%. Unless noted, calls come from the whole dose curve; as a rule, active = well fitted curve in the direction sought with a large enough effect; inconclusive = small, poorly fitted or top-dose-only effect, or another doubt; inactive = no such curve, though single readings can be large; an effect the other way counts as inactive or inconclusive.

SMILES	HepG2 tox	IL1B secr inh	DT40 TDP1 CPT	TGFb inhibitor	TDP1 inh	TDP1 cell noCPT
c1ccc(COC[C@@H]2CO2)cc1	.	.	.	.	12%	.
CCOC(=O)C1CCCN(C(=O)COc2ccc(C(C)(C)C)cc2)CC1 (stereo not given)	2%	0	21µM*	-3%	.	15µM*
CCCn1c2ccccc2c2cnn(CC(=O)NCc3ccc(OC)cc3)c(=O)c21	-3%	.	?	-29%	3%	?
Cc1ccc(C2SCC(=O)N2Cc2ccccc2)cc1 (stereo not given)	-17%	6	?	-17%	.	-15%
O=C(CNC(=O)c1ccco1)Nc1ccc(F)cc1	30%	3	?	-3%	-8%	?
CCOc1cccc2c1OC(c1cc(OC)c(OC)c(OC)c1)N1N=C(c3ccc(C)o3)CC21 (stereo not given)	-32%	?	?	-30%	4%	26µM*
CCC(=C(c1ccc(OC)cc1)c1ccc(OC)cc1)c1cn(CC(O)CN2CCN(C)CC2)c2ccccc12 (stereo not given)	13µM*	-106*	10µM*	?	9%	13µM*
Cc1sc(NC(=O)CN(Cc2ccccc2)C(=O)C(C)C)c(C(N)=O)c1C	-25%	25	1.8µM*	?	5%	1.2µM*
CCCS(=O)(=O)N1CCCC(C(=O)NCC(OC)OC)C1 (stereo not given)	12%	8	5%	-5%	5%	8%
CCOC(=O)c1c(C)n(C)c2cc(Br)c(OC)cc12	0%	14	-5%	10%	-2%	-3%
CCC(C)Nc1nc2ccccc2n2c(C)nnc12 (stereo not given)	6%	-22	-19%	12%	.	-21%
COc1ccc2cc(CN(CC3CCCO3)C(=S)Nc3ccccc3)c(=O)[nH]c2c1 (stereo not given)	-27%	?	5.2µM*	-27%	0%	6.5µM*
CC(OC(=O)CCOc1ccccc1)C(=O)Nc1ccc(Cl)cn1 (stereo not given)	-31%	-17	-1%	-13%	-5%	-2%
O=C(Nc1cc(F)ccc1F)c1cnn2c(C(F)F)cc(-c3ccccc3)nc12	-2%	.	-15%	13%	0%	-8%
CN(C)c1ncc2nc(-c3cccs3)c(=O)n(C[C@H]3CCCO3)c2n1	.	.	-4%	.	.	12%
COc1cc(-c2noc(-c3ccccc3C(=O)NCc3ccco3)n2)cc(OC)c1OC	0%	-24	?	40%	4%	?
COc1cccc(CNC(=O)Cn2nc(C)n3c(cc4cc(C)ccc43)c2=O)c1OC	5%	.	-12%	-25%	1%	-6%
COc1cccc(NC(=O)Cn2c(=O)n(-c3cccc(OC)c3)c(=O)c3c4c(sc32)CCCC4)c1	8%	.	13µM*	-5%	4%	18µM*
COc1cccc(C(=O)NCCN2C(=O)S/C(=C/c3cccs3)C2=O)c1OC	-30%	-25	-25%	5%	3%	?
CCCCOCC(O)Cn1c(C)nc2ccccc21 (stereo not given)	-1%	-3	-6%	0%	-6%	?
CC(C)Oc1ccc(C(=O)N2CCN(C(=O)c3ccco3)CC2)cc1	8%	7	-3%	6%	2%	-3%
C=C(C)C(=O)Nc1cccc(C2=NOC3(C2)C[C@@H](C(N)=O)N(C(=O)c2ccc(OC)cc2)C3)c1 (stereo not given in full)	0%	0	-6%	-5%	11µM*	-7%
CCOC(=O)c1scc(-c2ccccc2)c1S(=O)(=O)Nc1cc(Cl)c(OC)cc1OC	-18%	.	?	?	6%	15µM*
COc1ccc(S(=O)(=O)Nc2ccc3c(c2)N(C(C)=O)CCC3)cc1F	-21%	.	15µM*	-47%	6%	18µM*
C[C@H]1CN=C(N(C)C)N1CCCC1CCCCC1	0%	-9	21µM*	4%	-2%	16µM*
SMILES	HepG2 tox	IL1B secr inh	DT40 TDP1 CPT	TGFb inhibitor	TDP1 inh	TDP1 cell noCPT
Clc1cccc(CN2CCc3c([nH]c4ccccc34)C2)c1Cl	-57%	-62*	?	?	.	23µM*
COC(=O)[C@]1(C)N[C@H](CN(C)C(=O)c2ccc(F)cc2)[C@@H]2C(=O)N(C)C(=O)[C@@H]21	-15%	22	-2%	3%	1%	3%
COc1cccc(CN(C)CC(=O)Nc2cc(S(=O)(=O)N3CCCC3)ccc2Cl)c1OC	2%	-15	21µM*	?	-14%	?
COc1ccc(-c2ncccc2O)cc1	16%	-3	0%	17%	-2%	-9%
COc1cccc(OCC(O)CN2CCN(c3ccccc3)CC2)c1 (stereo not given)	2%	12	1%	6%	5%	24%
Cc1c(Cl)cccc1NC(=O)C1CC(=O)N(C2CCCC2)C1 (stereo not given)	-7%	-58*	0%	-16%	.	-7%
O=S(=O)(/N=C(/Nc1cccc2ccccc12)c1ccc(F)cc1)c1ccccc1	-12%	-19	?	3%	1%	?
COc1ccccc1CNc1ncnc2c1nnn2C	5%	.	15%	2%	0%	-3%
COC(=O)c1ccc(CNC(=O)COC(=O)c2cccs2)cc1	12%	13	3%	10%	0%	-27%
Cc1nnc(C)c2c(C)n(-c3ccccc3N)c(C)c12	-18%	-3	21µM*	-2%	2%	?
Cc1ccn2c(NC3CCCCC3)c(-c3ccc(SC4CCCCC4)cc3)nc2c1	.	42	?	.	.	23µM*
CN(C)c1ccc(-c2nc(NCc3cccnc3)c3ccccc3n2)cc1	.	.	3.7µM*	.	5%[56.1 µM]	4.1µM*
CC(=O)c1ccc(OCC(=O)NC2CCCCCC2)cc1	-2%	14	-5%	?	-7%	-13%
O=C(Nc1cccc(Br)c1)c1ccc(Cl)c(S(=O)(=O)N2CCOCC2)c1	-31%	-96*	15µM*	?	-4%	18µM*
COc1cccc(-c2cc3nc(C)c(C)c(N4CCN(C(=O)c5ccoc5)CC4)n3n2)c1	-33%	1	13µM*	-17%	.	8.2µM*

Screens (PubChem BioAssay)
